Measured values: PubChem BioAssay (NCI)
About 79,000 compounds went through this panel and 15% of them were active in at least one assay; those are over-represented in the sample as a whole. Values without a mark were called inactive. Calls of active or inactive are those of the source. Rule as the data show it: active = growth inhibition above about 70%; inactive = the rest. Where a SMILES comes first, the peptide text is derived from it. [ ]: non-standard residue; d: D form. The star is where a group is joined. ξ: configuration not given here. Cbz = O=C(OCc1ccccc1)*; ξT = CC(O)C(N)C(=O)O

Experiments:
[1] = NCI Yeast Anticancer Drug Screen. Data for the rad50 strain (AID 155);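 also: 0% = growth of vehicle-only cultures of the same strain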; conditions: S. cerevisiae rad50 strain growth inhibition; at 50.0 µM; hits give high values
How it was run: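 Readout: growth inhibition relative to vehicle-treated cultures. Compound exposure was carried out in a genetically defined yeast strain deficient in DNA damage repair.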

[2] = NCI Yeast Anticancer Drug Screen. Data for the mec2-1 strain (AID 157); conditions: S. cerevisiae mec2-1 strain, at 50.0 µM, hits give high values
How it was run: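 mec2-1 yeast strain, carrying an alteration in DNA damage repair or cell cycle control, was exposed to compounds; growth inhibition was measured relative to vehicle-treated controls.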

[3] = NCI Yeast Anticancer Drug Screen. Data for the sgs1 mgt1 strain (AID 161);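 also: 0% = growth of cultures given vehicle only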; conditions: S. cerevisiae sgs1 mgt1 strain, at 50.0 µM, hits give high values
How it was run: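 Percent growth inhibition was derived by comparing compound-exposed mutant yeast with vehicle-exposed cultures. The strain carries alterations in DNA damage repair.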

[4] = NCI Yeast Anticancer Drug Screen. Data for the cln2 rad14 strain (AID 165);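 also: 0% = growth equal to vehicle treated cultures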; conditions: S. cerevisiae cln2 rad14 strain, at 50.0 µM, hits give high values
How it was run: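 Yeast carrying cln2 and rad14 alterations (cell cycle control and DNA damage repair) were exposed to compounds. Growth inhibition was measured against vehicle-treated controls.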

[5] = NCI Yeast Anticancer Drug Screen. Data for the bub3 strain (AID 167); conditions: S. cerevisiae bub3 mutant strain, at 50.0 µM, hits give high values
How it was run: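 Readout: yeast growth inhibition, expressed relative to vehicle-only wells. The test organism is a mutant strain from a panel with lesions in DNA repair or checkpoint genes.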

[6] = NCI Yeast Anticancer Drug Screen. Data for the mlh1 rad18 strain (AID 175); conditions: S. cerevisiae mlh1 rad18 strain growth inhibition; at 50.0 µM; hits give high values
How it was run: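 Growth inhibition of the yeast strain was measured after compound exposure and expressed relative to vehicle-treated controls. The strain carries defined defects in DNA damage repair.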

Compound	growth inhibition [1]	growth inhibition [2]	growth inhibition [3]	growth inhibition [4]	growth inhibition [5]	growth inhibition [6]
CC(O)C(NC(=O)CNC(=O)CNC(=O)OCc1ccccc1)C(=O)O (stereo not drawn) (Cbz-Gly-Gly-[ξT]-OH)	7.2%	-3.25%	-2.45%	16.4%	6.65%	3.05%
Cc1nc2c(ccc3cc4ccccc4cc32)cc1N(CCO)CCO	28.1%	-0.75%	-0.15%	20.9%	16.6%	18.1%
COc1ccc(N2C(=O)C3c4[nH]c5ccc(C)cc5c4C4CCC(C)CC4C3C2=O)cc1 (stereo unspecified)	-24.2%	-0.6%	1.65%	-6.9%	-13.3%	-4.55%
CC(C)(C)c1ccc(C(C)(C)C)c(=O)[nH]1	-32.1%	-19.1%	-12.3%	-41.5%	-6.1%	5.65%
COC(=O)/C=C1\CCC(C)O1 (stereo unspecified)	-1.35%	-26.6%	-27.7%	8%	-19.2%	16%
CC(=O)CC(C)(C)NNC(N)=S	1.45%	0.7%	14.3%	-21.6%	-4.2%	22.2%
O=c1c(-c2c(-c3ccccc3)oc3ccc(Cl)cc3c2=O)c(-c2ccccc2)oc2ccc(Cl)cc12	18.9%	3.9%	5.3%	7.25%	17.3%	3.75%
CCN(CC)CCOC(=O)c1ccc(N=Nc2ccc(O)cc2)cc1	7.25%	-0.8%	-17.9%	-6.25%	1%	-5.7%
CCc1nnc(CC)n1N1C(=O)CCC1=O	24.1%	28.1%	26.2%	11.1%	24.8%	21.7%
C#CCOC(=O)C(N)CC(N)=O (stereo unspecified)	-13.8%	-21.9%	-40.6%	-11.8%	-26.6%	-17.2%
O=C1CSSCC(=O)Nc2ccccc2N1	6.35%	0.5%	-0.2%	16.2%	19.4%	-4%
C[N+](C)(CC(=O)Nc1ccc(Cl)cc1)Cc1ccc2c(c1)CCCC2	99.5% (active)	99.8% (active)	99.8% (active)	99% (active)	99.3% (active)	99.7% (active)
Clc1ccccc1C(Cl)c1ccccc1 (stereo unspecified)	3.3%	-14.2%	-5.95%	-21.6%	-10.7%	-6.25%
C/C(=N\O)c1sc(-n2nc(-c3ccccc3)cc2-c2ccccc2)nc1C	13.7%	4.2%	37.6%	25.4%	30.6%	19.3%
CN(C)c1ccc(Cc2ccc(N(C)C)cc2)cc1	-4.1%	-6.3%	-16.9%	-23.6%	10.4%	7%
CN(C)CC1CCc2c(n(C)c3ccccc23)C1=O (stereo unspecified)	-2.55%	-2.85%	5.2%	-51.8%	-4.35%	10.6%
O=c1[nH]c2nc3ccccc3c(=O)n2/c1=C/c1ccc(O)cc1	9.6%	2.3%	-12%	8.95%	7.3%	-19.8%
COC(=O)CC1=CCCc2ccccc21	-3.95%	1.55%	-2.85%	7%	0.35%	-22.2%
CCN(CC)Cc1ccccc1COC(=O)c1ccc(OC)cc1	-0.1%	-3.45%	14.8%	-15.2%	-7.25%	11.3%
COc1ccc2c(c1)CC1(CC2)NCC(=O)NC1=O (stereo unspecified)	7.9%	15.6%	-11.8%	-2%	5.8%	12.4%
Nc1ccc(C2NC(=O)Cc3c2ccc2ccccc32)cc1 (stereo unspecified)	9.8%	9.7%	7.45%	-43.4%	10.3%	13.6%

Compound	growth inhibition [1]	growth inhibition [2]	growth inhibition [3]	growth inhibition [4]	growth inhibition [5]	growth inhibition [6]
COc1ccc2[nH]c3c4c(c(C)cc3c2c1)OC(C)(C)C=C4	16.2%	-5.75%	-4.05%	-43.3%	-16.6%	-6.15%
CCCCOC(=O)NC(=O)c1cc2cc(Br)cc(Br)c2oc1=O	-2%	25.8%	0.3%	-7.05%	-1.2%	-17.2%
COC(=O)C1=CN(c2ccccc2)C(=O)C1	5.5%	-14.3%	-6.95%	-26.1%	-8.7%	7.45%
Cc1ccsc1C(=O)c1ccccc1[N+](=O)[O-]	-3.65%	-13.3%	-6.7%	-20.8%	-7.35%	6.25%
O=Cc1ccc(O)cn1	-0.65%	6.25%	-4.4%	-11.9%	1.75%	-0.75%
NC(Cc1ccc(S(=O)(=O)O)cc1)C(=O)NC(CCCCNC(=O)NCCCCC(NC(=O)C(N)Cc1ccc(S(=O)(=O)O)cc1)C(=O)NC(Cc1ccc(S(=O)(=O)O)cc1)C(=O)O)C(=O)NC(Cc1ccc(S(=O)(=O)O)cc1)C(=O)O (stereo unspecified)	-11.7%	-3.8%	8.45%	-8.65%	22.6%	14.2%
COc1ccccc1Nc1nc(N)nc(N)c1N=O	11.4%	-36.1%	-16.2%	-27.7%	-34.6%	-56.1%
Cc1nc(NS(=O)(=O)c2ccc(N)cc2)nc(C)c1Br	-9.75%	-9.55%	4.1%	-52%	-14.7%	-15.1%
Oc1c(Cl)c(Cl)c(O)c2ccccc12	-3.7%	-0.95%	7.15%	44.2%	8.1%	-52.9%
Cc1cc(=O)c2cc([N+](=O)[O-])ccc2[nH]1	6.05%	6.35%	-9.7%	-5.95%	5.85%	-2.65%
O=C(CCl)OCCCc1ccccc1	-10.6%	44.2%	49.6%	-6.3%	17%	36%
Cc1cc(Cl)c(=O)n(-c2ccc(Cl)cc2)n1	27.3%	-4.6%	9.45%	4.7%	15.3%	44.9%
CC1=C(C(=O)CC(=O)C(=O)Nc2ccc(C)cc2)Sc2ccccc2N1	-7.35%	21.1%	-16.4%	21.9%	-9.1%	-8.25%
COc1ccc(C#CCC(OC2OC(CO)C(O)C(O)C2O)C(O)c2ccc(OC)c(OC)c2)cc1OC (stereo unspecified)	-0.15%	-7.55%	-6.95%	12%	-17.2%	-15.9%
COC(=O)C(C(=O)C(=O)NC1=C(Cl)C(=O)c2ccccc2C1=O)c1csc(-n2nc(-c3ccccc3)cc2-c2ccccc2)n1 (stereo unspecified)	-0.4%	-26.6%	-14.4%	0.85%	26.1%	-5.4%
Cn1c(=O)c2c(nc(C(c3ccccc3)c3ccccc3)n2C)n(C)c1=O	-11.3%	-25.5%	-3.55%	-33.5%	6.25%	-18.6%
COc1ccc(C2OC3=C(Nc4ccc(Cl)cc4N3)C2=O)c(OC)c1 (stereo unspecified)	-9.1%	-30.9%	-28.1%	-29.9%	-42.2%	-28.8%
O=C(NC1CC1)c1ccccc1	5.8%	1.6%	4.7%	-5.9%	1.85%	-15.7%
Cc1ncc(CO)c(Cc2ccc(N(C)C)cc2)c1O	3.15%	-2.25%	-5.9%	-2.25%	-58.8%	1.8%
O=S1OC(c2ccccc2)C(c2ccccc2)O1 (stereo unspecified)	-2.1%	-10.5%	-4.55%	11.8%	-1.45%	-7.7%
